Assay results taken from PubChem BioAssay (EPA / NIEHS).
Where “and” joins values, the source holds several entries; their conditions need not be identical. Equal values may be shown once. Records with an inconclusive call do not appear. Calls of active or inactive are those of the source. The calls were made as follows: active = hit-call score of the fitted dose curve at least 0.9, where 1 is the maximum; inconclusive = response in the unintended direction; inactive = score below 0.9.

Experiment: CCTE_Simmons_CellTiterGLO_HEK293T: Viability Assessment in CCTE's Assays for Thyroperoxidase (TPO) Inhibition, Simmons Lab (AID 2283665);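 as to AC50: cells exposed to compound for 24 h before readout; actives reduce ATP signal below DMSO vehicle meaning cytotoxicity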
Method: CCTE_Simmons_CellTiterGLO_HEK293T is a cell-based, single-readout assay that uses HEK293T, a human kidney cell line, with measurements taken at 24 hours after chemical dosing in a 384-well plate.CCTE_Simmons_CellTiterGLO_HEK293T is the assay component measured from the CCTE_Simmons_CellTiterGLO_HEK293T assay. It is designed to make measurements of ATP content, a form of viability reporter, as detected with bioluminescence signals by Luciferase-coupled ATP quantitation technology. This is a secondary cytotoxicity assay to CCTE_Simmons_AUR_TPO to estimate a cellular tolerance limit.Data from the assay component CCTE_Simmons_CellTiterGLO_HEK293T was analyzed at the endpoint, CCTE_Simmons_CellTiterGLO_HEK293T, in the positive analysis fitting direction relative to DMSO as the negative control and baseline of activity. Using a type of viability reporter, measures of ATP content for loss-of-signal activity can be used to understand the viability. This assay was run in parallel with aeid 1508 as a means of indicating the range of chemical cytotoxicity or reactivity. To generalize the intended target to other relatable targets, this assay endpoint is annotated to the cell cycle intended target family, where the subfamily is cytotoxicity.
Human HEK293T cells (GenHunter; Nashville, Tennessee) were seeded overnight in 384-well, solid white assay plates (Greiner, BioExpress) at a density of 10 000 cells per well in 65 ul Dulbecco's Modified Eagle Medium (Life Technologies; Carlsbad, California) supplemented with 1% fetal bovine serum (HyClone; Logan, Utah). Test compounds were administered using the HDRT as described earlier to achieve a 0.5% final DMSO concentration. Cells were then incubated at 37C for 24 hr in a humidified 5% CO2 incubator. Cell Titer Glo (Promega; Madison, WI) reagent (25 ul) was then added by the BioTek MicroFlo and microplates were incubated at room temperature in the dark for 20min. Plates were read on a plate reader (FLUOStar Optima) using an endpoint luminescence protocol (top read). Three biological replicates of technical singles were run for every chemical concentration tested. A titrated range of DCNQ served as a positive control on each plate of the cytotoxicity screening assay.Test chemicals were administered as a titrated series of 8 concentrations from 5 nM up to 87.5 uM [final] for 24 hours prior to single endpoint detection. Three biological replicates of technical singles were run for every chemical concentration tested. Dimethylsulfoxide [DMSO] was used as the vehicle control. Dichlone [DCNQ] was used as the positive control and was administered as a titrated series of 8 concentrations from 1 nM up to 100 uM [final].

Q: With `Cc1cnc(C2=NC(C)(C(C)C)C(=O)N2)c(C(=O)O)c1` (configuration not stated) as the compound, how does the outcome read?
A: inactive

Q: Which outcome does the source give for `CCOP(=S)(OCC)Oc1nc(Cl)n(C(C)C)n1` here?
A: inactive

Q: Which outcome does the source give for `CCOc1nc(F)cc2nc(S(=O)(=O)Nc3c(Cl)cccc3Cl)nn12` here?
A: inactive

Q: With `CCN(CC)c1nc(C)cc(OP(=S)(OC)OC)n1` as the compound, how does the AC50 read?
A: 53.8 µM (active)

Q: For `CC(C)=CC1C(C(=O)OCc2coc(Cc3ccccc3)c2)C1(C)C` (configuration not stated), which AC50 is on record?
A: 32.7 µM (active)

Q: For `CCOP(=O)(OCC)Oc1nc(Cl)c(Cl)cc1Cl`, which AC50 is on record?
A: 81.5 µM (active)

Q: Which AC50 does the source give for `COc1ccc(-c2ccccc2)cc1NNC(=O)OC(C)C` here?
A: 42.4 µM (active)

Q: Which outcome does the source give for `O=P(O)(O)CCCl` here?
A: inactive

Q: For `CCN(CC)C(=O)C(C)Oc1cccc2ccccc12` (configuration not stated), which AC50 is on record?
A: 87.8 µM (active)

Q: With `CS(=O)(=O)c1ccc(C(=O)C2C(=O)CCCC2=O)c([N+](=O)[O-])c1` as the compound, how does the outcome read?
A: inactive

Q: With `Clc1nc(Cl)nc(Nc2ccccc2Cl)n1` as the compound, how does the AC50 read?
A: 83.1 µM (active)

Q: With `O=c1n(Cl)c(=O)n(Cl)c(=O)n1Cl` as the compound, how does the outcome read?
A: inactive

Q: For `OC(c1ccc(Cl)cc1)(c1ccc(Cl)cc1)C(Cl)(Cl)Cl`, which AC50 is on record?
A: 6.74 µM (active)

Q: For `COC(=O)NC(=S)Nc1ccccc1NC(=S)NC(=O)OC`, which outcome is on record?
A: inactive

Q: Which AC50 does the source give for `COP(=S)(OC)SCn1nnc2ccccc2c1=O` here?
A: 53.8 µM (active)

Q: Which AC50 does the source give for `CCOc1nc(C(Cl)(Cl)Cl)ns1` here?
A: 82.9 µM (active) and 70.4 µM (active)

Q: Which outcome does the source give for `COP(=S)(OC)Oc1ccc([N+](=O)[O-])c(C)c1` here?
A: inactive
